Counter-ions that a name gives are not always drawn.
test system: primary human airway basal cells (HBEC, luciferase-transduced); experiment: proliferation (luciferase bioluminescence) Z score relative to plate mean; higher = more proliferation / more cells, active = 1.96 or more; conditions: donor: 1; 0.5 µM; library: ENZO Libraries; 4 days
Description: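 Primary human bronchial epithelial (airway basal) cells from two donors, lentivirally transduced with pHIV-Luc-ZsGreen, were seeded at 2000 cells/well in 384-well plates in FAD medium with ENZO or Prestwick library compounds and cultured for 4 days. Luciferin was then added and bioluminescence was read as a measure of cell number. Relative light units were converted to Z scores against the plate, and the mean of triplicate wells is reported.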

Row | Compound | proliferation
1 | O=C1Nc2ccc([N+](=O)[O-])cc2C1=O [5-Nitroisatin] | 0.112 (inactive)
2 | O=c1c(-c2ccc(O)cc2)coc2cc(O)cc(O)c12 [Genistein] | 0.674 (inactive)
3 | Nc1c(O)cc(O)cc1C=Cc1ccc(O)cc1 [Aminoresveratrol sulfate] | 0.00314 (inactive)
4 | CC(C)c1cc(/C=C(\C#N)C(=O)NCCCc2ccccc2)cc(C(C)C)c1O | -0.208 (inactive)
5 | Nc1ncn([C@H]2C[C@H](O)[C@@H](CO)O2)c(=O)n1 [5-Aza-2'-deoxycytidine] | -0.383 (inactive)
6 | C=C(C)[C@@H](CC=C(C)C)C[C@@]12C[C@@H](CC=C(C)C)C(C)(C)[C@@](CC=C(C)C)(C(=O)C(C(=O)c3ccc(O)c(O)c3)=C1O)C2=O [Garcinol] | -0.468 (inactive)
7 | N#CC(=C(/N)Sc1ccccc1N)/C(C#N)=C(/N)Sc1ccccc1N | -1.3 (inactive)
8 | COCc1cc(O)c(O)c(O)c1-c1c(COC)cc(O)c(O)c1O | -0.578 (inactive)
9 | O=C(O)CNC(=O)C(CS)Cc1ccccc1 (racemic) [DL-Thiorphan] | 0.124 (inactive)
10 | O=C(O[C@@H]1Cc2c(O)cc(O)cc2O[C@@H]1c1cc(O)c(O)c(O)c1)c1cc(O)c(O)c(O)c1 [Epigallocatechin gallate] | 0.183 (inactive)
11 | CCOC(=O)[C@H](CCc1ccccc1)N[C@@H](C)C(=O)N1CCC[C@H]1C(=O)O [Enalapril] | -0.154 (inactive)
12 | Cc1cc2ncc(-c3ccccc3)nc2cc1C | 5.22 (active)
13 | CO[C@@H]1[C@H](OC(=O)/C=C/C=C/C=C/C=C/C(=O)O)CC[C@]2(CO2)[C@H]1[C@@]1(C)O[C@@H]1CC=C(C)C [Fumagillin] | -1.58 (inactive)
14 | NC(=O)c1cccnc1 [Nicotinamide] | 0.0934 (inactive)
15 | O=c1c(-c2ccc(O)cc2)coc2cc(O)ccc12 [Daidzein] | 0.207 (inactive)
16 | N#C/C(=C\c1ccc(O)c(O)c1)C(=O)NCc1ccccc1 | 0.366 (inactive)
17 | C[C@H](CS)C(=O)N1CCC[C@H]1C(=O)O [Captopril] | -0.424 (inactive)
18 | CC(C)(C)c1cc(C=C(C#N)C(N)=S)cc(C(C)(C)C)c1O | -0.666 (inactive)
19 | O=C(O)c1cc(NCc2cc(O)ccc2O)ccc1O [2-Hydroxy-5-(25-dihydroxybenzylamino)benzoic acid] | -0.149 (inactive)
20 | CCCC[C@@H](C=O)NC(=O)OC(C)(C)C | 0.474 (inactive)

same assay, conditions: donor: 1; 5 µM; library: ENZO Libraries; 4 days

Row | Compound | proliferation
21 | O=C1Nc2ccc([N+](=O)[O-])cc2C1=O [5-Nitroisatin] | -0.27 (inactive)
22 | O=c1c(-c2ccc(O)cc2)coc2cc(O)cc(O)c12 [Genistein] | 2.14 (active)
23 | Nc1c(O)cc(O)cc1C=Cc1ccc(O)cc1 [Aminoresveratrol sulfate] | 1.56 (inactive)
24 | CC(C)c1cc(/C=C(\C#N)C(=O)NCCCc2ccccc2)cc(C(C)C)c1O | -0.405 (inactive)
25 | Nc1ncn([C@H]2C[C@H](O)[C@@H](CO)O2)c(=O)n1 [5-Aza-2'-deoxycytidine] | -0.302 (inactive)
26 | C=C(C)[C@@H](CC=C(C)C)C[C@@]12C[C@@H](CC=C(C)C)C(C)(C)[C@@](CC=C(C)C)(C(=O)C(C(=O)c3ccc(O)c(O)c3)=C1O)C2=O [Garcinol] | -0.215 (inactive)
27 | N#CC(=C(/N)Sc1ccccc1N)/C(C#N)=C(/N)Sc1ccccc1N | -1.33 (inactive)
28 | COCc1cc(O)c(O)c(O)c1-c1c(COC)cc(O)c(O)c1O | -0.416 (inactive)
29 | O=C(O)CNC(=O)C(CS)Cc1ccccc1 (racemic) [DL-Thiorphan] | -0.0316 (inactive)
30 | O=C(O[C@@H]1Cc2c(O)cc(O)cc2O[C@@H]1c1cc(O)c(O)c(O)c1)c1cc(O)c(O)c(O)c1 [Epigallocatechin gallate] | -0.177 (inactive)
31 | CCOC(=O)[C@H](CCc1ccccc1)N[C@@H](C)C(=O)N1CCC[C@H]1C(=O)O [Enalapril] | -0.126 (inactive)
32 | Cc1cc2ncc(-c3ccccc3)nc2cc1C | 2.1 (active)
33 | CO[C@@H]1[C@H](OC(=O)/C=C/C=C/C=C/C=C/C(=O)O)CC[C@]2(CO2)[C@H]1[C@@]1(C)O[C@@H]1CC=C(C)C [Fumagillin] | -0.343 (inactive)
34 | NC(=O)c1cccnc1 [Nicotinamide] | 0.119 (inactive)
35 | O=c1c(-c2ccc(O)cc2)coc2cc(O)ccc12 [Daidzein] | 1.72 (inactive)
36 | N#C/C(=C\c1ccc(O)c(O)c1)C(=O)NCc1ccccc1 | -0.179 (inactive)
37 | C[C@H](CS)C(=O)N1CCC[C@H]1C(=O)O [Captopril] | -0.0768 (inactive)
38 | CC(C)(C)c1cc(C=C(C#N)C(N)=S)cc(C(C)(C)C)c1O | -0.702 (inactive)
39 | O=C(O)c1cc(NCc2cc(O)ccc2O)ccc1O [2-Hydroxy-5-(25-dihydroxybenzylamino)benzoic acid] | -0.503 (inactive)
40 | CCCC[C@@H](C=O)NC(=O)OC(C)(C)C | -0.0416 (inactive)

Reference: the supplement of paper PMC12045047
